This note sets out measurements from PubChem BioAssay.

The source made the active and inactive calls.

Assay [1] deals with Human papillomavirus type 1a protein E7 (residues 44-93). Nature of the assay: HPV1a E7 fragment binders on microarrays, primary screen, biochemical, small-molecule microarray, residues 44-93, 635 nm fluorescence (AID 1108).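 Further: E7 fragment applied at 1 µg/mL in TBST for 1 h at 4 C; score combines spot fluorescence with its signal to noise ratio.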 The settings on record: small-molecule microarray binding, fluorescence 635 nm; higher = more signal.
A short description of assay [2]: modulators of HCV replicon luciferase signal, primary screen, HCV replication inhibitor project, Huh7 cells, luciferase reporter (AID 1109).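 Further: huh7 hepatoma cells harbouring a luciferase neomycin HCV replicon reporter; luciferase luminescence as measure of HCV replicon replication; test concentration not given here.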 Conditions: 48 h, higher = more signal. (In general: In antiviral work, replicon cells carry a viral genome segment that copies itself.)
Assay [3] deals with Left-right determination factor 2 (Homo sapiens) (UniProt O00292). Nature of the assay: LEFTY2 binders on small-molecule microarrays, primary screen, biochemical, small-molecule microarray, 635 nm fluorescence scan (AID 1110). The settings on record: LEFTY2 binding, higher = more signal.
The target in assay [4] is Calmodulin-1 (Homo sapiens) (UniProt P0DP23). Nature of the assay: CALM1 binders on microarrays, EGTA buffer, profiling panel, biochemical, small-molecule microarray, Cy5-labelled CALM1 (AID 1111).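 Further: labelled calmodulin applied in Tris saline Tween buffer holding calcium plus EGTA and DTT.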 Conditions: Cy5-CALM1 binding fluorescence, higher = more signal.
For assay [5] the target is unchanged. Nature of the assay: calcium-bound CALM1 binders on microarrays, profiling panel, artefact control for SMM control-protein annotation, biochemical, small-molecule microarray, Cy5-labelled CALM1, plus calcium (AID 1112).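 Further: score merges spot fluorescence with signal to noise from triplicate slides.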 The settings on record: Cy5-CALM1 binding fluorescence, higher = more signal.
A short description of assay [6]: small-molecule microarray binders of probe aWnt5a, primary screen, biochemical, biotinylated probe, 635/667 nm fluorescence (AID 1113).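 Further: score merges 667 nm fluorescence intensity with signal-to-noise per printed feature.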 The settings on record: higher = more signal.
Assay [7] in a line: small-molecule microarray binders of probe aShh, primary screen, biochemical, biotinylated probe, 635/667 nm fluorescence (AID 1114).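 Further: probe is biotin-labelled aShh protein from a stem cell growth factor screen; measures binding of labelled protein to compounds printed on the slide; score merges feature fluorescence at 667 nm with signal-to-noise.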 Conditions: higher = more signal.
Assay [8] can be described thus: small-molecule microarray binders of probe aNog, primary screen, biochemical, biotinylated probe, 635/667 nm fluorescence (AID 1115).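 Further: probe is biotinylated aNog protein used at 0.15 µg/mL for 1 h at 4 C; z-score combines 667 nm fluorescence of each spot with its signal to noise.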 The settings on record: higher = more signal.
Assay [9] addresses Torsin-1A-interacting protein 1 (Homo sapiens) (UniProt Q5JTV8). Briefly: LAP1 binders from COS7 cell lysate, primary screen, small-molecule microarray, 635/667 nm fluorescence (AID 1116). The settings on record: COS7-hLAP1 lysate binding, 635 nm fluorescence, higher = more signal.
The target in assay [10] is Alpha-bungarotoxin (Bungarus multicinctus) (UniProt P60615). Briefly: alpha-bungarotoxin binders on microarray, profiling panel, artefact control for SMM control protein annotation, biochemical, small-molecule microarray, Alexa647 label, 635/667 nm fluorescence (AID 1117). The settings on record: alpha-BTX-A647 binding fluorescence, higher = more signal.
In another assay the target is Albumin (Bos taurus) (UniProt P02769). Nature of the assay: bovine serum albumin binders on microarray, profiling panel, artefact control for SMM control protein annotation, biochemical, small-molecule microarray, Alexa647 label, 635/667 nm fluorescence (AID 1118).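 Further: score merges 667 nm emission intensity and signal-to-noise per printed compound spot.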 The settings on record: BSA-A647 binding, fluorescence 635 nm, higher = more signal.
Assay [11] is described as follows: small-molecule microarray binders of probe aXIP, primary screen, biochemical, NeuroSMM set, 635/667 nm fluorescence (AID 1119).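 Further: probe is the protein aXip251-270 applied at 1 µg/mL to compound-printed slides; binding of probe to printed compounds measured as 667 nm fluorescence plus signal to noise.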 Conditions: higher = more signal, called active from +8 up or from −8 down.
Assay [12] in a line: small-molecule binders of probe aNOTCH3, primary screen, biochemical, small-molecule microarray, 635/667 nm fluorescence (AID 1120).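 Further: probe is a biotin-tagged antibody raised against NOTCH3 rather than NOTCH3 protein; score merges spot fluorescence near 667 nm with spot signal to noise.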 Conditions: higher = more signal.
Assay [13] is described as follows: small-molecule binders of probe aNOTCH2, primary screen, biochemical, small-molecule microarray, 635/667 nm fluorescence (AID 1121).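 Further: score merges feature fluorescence read at 667 nm with its signal to noise.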 The settings on record: higher = more signal.
The target in assay [14] is Carbonic anhydrase 2 (Homo sapiens) (UniProt P00918). Briefly: CAII small-molecule binders, profiling panel, biochemical, small-molecule microarray, Alexa647-labelled CAII (AID 1122). Conditions: CAII-A647 binding fluorescence, higher = more signal.
Assay [15] can be described thus: COS7 lysate on small-molecule microarray, probe aHis, 635 nm (AID 1123).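 Further: z-score combines 667nm fluorescence intensity with signal-to-noise per printed compound spot.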 Conditions: COS7 cell lysate, fluorescence, higher = more signal.
Assay [16] in a line: compound binding in COS7 lysate, probe aLAP1, primary screen, cell lysate, small-molecule microarray (AID 1124).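 Further: lysate comes from COS7 cells expressing LAP1 and is applied at 0.3 µg/mL; score merges spot fluorescence near 667 nm with signal-to-noise over triplicate slides.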 Conditions: probe aLAP1, fluorescence, higher = more signal.
For a further assay, the system named is Sam68 (KHDRBS1). Briefly: Sam68 small-molecule binders, primary screen, biochemical, small-molecule microarray, 635 nm fluorescence (AID 1125).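 Further: score merges 667 nm channel intensity with signal to noise over triplicate slides.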 The settings on record: small-molecule microarray binding, higher = more signal.
The subject of assay [17] is Chordin-like protein 2 (CHRDL2). Briefly: CHRDL2 small-molecule binders, primary screen, biochemical, small-molecule microarray, 635 nm fluorescence (AID 1126).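 Further: printed compound slides probed with Chrdl2 protein at 4 µg/mL for 1 h at 4 C; score merges 667 nm emission intensity with signal to noise over three replicate slides.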 Conditions: small-molecule microarray binding, fluorescence 635 nm; higher = more signal.
Assay [18] has as its target Concanavalin-A (Canavalia ensiformis) (UniProt P02866). Briefly: ConA small-molecule binders, primary screen, artefact control for SMM control protein annotation, biochemical, small-molecule microarray, Alexa647 label, 635 nm (AID 1127).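 Further: z combines 667 nm emission intensity with signal-to-noise across three replicate slides.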 Conditions: ConA-A647 binding fluorescence, higher = more signal.

Sequence of Alpha-bungarotoxin (Bungarus multicinctus) (P60615 whole entry, looked up): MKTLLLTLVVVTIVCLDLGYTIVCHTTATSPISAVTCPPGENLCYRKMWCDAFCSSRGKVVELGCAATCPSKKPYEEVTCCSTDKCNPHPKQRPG
Sequence of Albumin (Bos taurus) (P02769 whole entry, looked up): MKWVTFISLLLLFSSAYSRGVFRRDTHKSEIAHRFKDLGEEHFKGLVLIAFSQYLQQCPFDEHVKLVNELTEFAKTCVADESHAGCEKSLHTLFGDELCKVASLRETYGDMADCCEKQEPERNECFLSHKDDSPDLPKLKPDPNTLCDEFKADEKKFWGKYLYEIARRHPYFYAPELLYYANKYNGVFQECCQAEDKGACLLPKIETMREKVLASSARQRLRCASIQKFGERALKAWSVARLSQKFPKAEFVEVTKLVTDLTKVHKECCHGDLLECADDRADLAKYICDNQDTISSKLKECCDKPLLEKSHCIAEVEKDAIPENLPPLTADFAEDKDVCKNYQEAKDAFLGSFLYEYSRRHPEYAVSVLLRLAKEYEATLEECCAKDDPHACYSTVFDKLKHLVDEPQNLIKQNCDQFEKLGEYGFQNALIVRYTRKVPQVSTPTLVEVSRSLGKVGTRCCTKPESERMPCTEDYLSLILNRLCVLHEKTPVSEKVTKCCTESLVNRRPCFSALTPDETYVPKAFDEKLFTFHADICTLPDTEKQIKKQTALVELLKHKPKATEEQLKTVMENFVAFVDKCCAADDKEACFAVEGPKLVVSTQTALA
Sequence of Concanavalin-A (Canavalia ensiformis) (P02866 whole entry, looked up): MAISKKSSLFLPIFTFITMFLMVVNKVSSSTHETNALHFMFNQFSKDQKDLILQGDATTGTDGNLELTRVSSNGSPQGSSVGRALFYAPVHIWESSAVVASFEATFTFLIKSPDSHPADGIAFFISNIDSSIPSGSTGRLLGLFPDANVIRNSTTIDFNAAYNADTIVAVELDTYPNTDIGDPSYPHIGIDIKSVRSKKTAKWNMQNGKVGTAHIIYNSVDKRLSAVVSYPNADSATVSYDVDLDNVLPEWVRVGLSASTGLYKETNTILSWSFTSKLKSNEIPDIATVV
Sequence of Left-right determination factor 2 (Homo sapiens) (O00292 whole entry, looked up): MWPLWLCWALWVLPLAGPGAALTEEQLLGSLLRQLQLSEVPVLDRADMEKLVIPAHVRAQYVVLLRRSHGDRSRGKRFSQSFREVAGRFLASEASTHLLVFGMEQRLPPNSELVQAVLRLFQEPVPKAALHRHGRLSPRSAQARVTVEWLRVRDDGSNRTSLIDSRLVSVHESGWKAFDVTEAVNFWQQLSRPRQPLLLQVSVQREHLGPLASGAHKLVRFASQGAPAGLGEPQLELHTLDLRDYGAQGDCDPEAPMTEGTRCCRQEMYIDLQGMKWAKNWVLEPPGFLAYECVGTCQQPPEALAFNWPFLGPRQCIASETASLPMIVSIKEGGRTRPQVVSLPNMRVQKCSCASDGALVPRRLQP
Sequence of Torsin-1A-interacting protein 1 (Homo sapiens) (Q5JTV8 whole entry, looked up): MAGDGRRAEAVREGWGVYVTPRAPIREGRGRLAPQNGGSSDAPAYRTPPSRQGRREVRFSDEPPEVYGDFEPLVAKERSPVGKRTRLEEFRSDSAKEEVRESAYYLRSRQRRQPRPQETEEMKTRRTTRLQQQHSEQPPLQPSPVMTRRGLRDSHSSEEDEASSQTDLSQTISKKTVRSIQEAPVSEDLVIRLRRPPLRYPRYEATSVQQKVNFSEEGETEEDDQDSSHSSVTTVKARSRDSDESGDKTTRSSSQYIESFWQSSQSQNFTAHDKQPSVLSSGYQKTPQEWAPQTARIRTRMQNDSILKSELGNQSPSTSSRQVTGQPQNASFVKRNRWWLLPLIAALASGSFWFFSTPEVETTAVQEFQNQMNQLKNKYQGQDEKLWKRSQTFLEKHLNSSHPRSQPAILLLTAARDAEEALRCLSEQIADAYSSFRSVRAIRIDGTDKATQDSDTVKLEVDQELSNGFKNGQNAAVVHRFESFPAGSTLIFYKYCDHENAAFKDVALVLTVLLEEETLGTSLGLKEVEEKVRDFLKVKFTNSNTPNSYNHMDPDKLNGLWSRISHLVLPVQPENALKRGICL

In the case of `NCCCCCNC(=O)[C@@H]1C[C@@H]2C(=O)N3CCC[C@H]3C(=O)N2[C@@H]1c1ccc(O)cc1`, the composite z-score in assay [1] was determined as 1.31; in assay [3] it was 0.732; in assay [4], 1.09; in assay [5] it was 1.12; in [6], 0.216; in [7], 0.163. Besides, the composite z-score in assay [8] was -0.477; in [9], 1.05; in assay [10] it was 0.494; with Albumin (Bos taurus), 0.539; in assay [12], 0.0496; in [13] it was 0.0214. Further, the composite z-score in assay [14] was determined as 0.442; in assay [15], 1.19; in assay [16] it was 0.666; with Sam68 (KHDRBS1), 0.776; in assay [17], 0.466; in assay [18] it was 0.893. The z-score in [2] was -0.837. Besides, the composite Z-score in assay [11] is -0.213 (inactive).
Regarding `CS(=O)(=O)CCOC(=O)C1=CC(CCCO)=CC(C2CC2)N(Cc2cccc(OC(F)(F)F)c2)C=C1C(=O)OCCS(C)(=O)=O` (stereo not given), the composite z-score in assay [1] was 1.3; in assay [3], -0.022; in assay [4], 0.238; in assay [5] it was 0.478; in [6], -0.0643; in [7], -0.0243. For the same compound, the composite z-score in assay [8] is 0.576; in [9], 1.9; in [10], 0.0358; with Albumin (Bos taurus), 0.42; in [12] it was 0.0311; in assay [13], -0.133. The composite z-score in [14] was 0.751; in assay [15], 1.16; in [16], -0.0318; in the assay on Sam68 (KHDRBS1), 1.33; in assay [17], -0.316; in assay [18], 0.244. The z-score in assay [2] was -1.63. Further, the composite Z-score in assay [11] was 3.23 (inactive).
As to `C=CCNC(=O)[C@@H]1[C@H]2C(=O)O[C@H](c3ccccc3)[C@H](c3ccccc3)N2[C@H](c2ccc(O)cc2)[C@@]12C(=O)Nc1ccc(C#CCC(C(=O)OC)C(=O)OC)cc12`, the composite z-score in assay [1] is 1.31; in assay [3], -0.0742; in assay [4], -0.0406; in [5], 0.0221; in assay [6], -0.147; in [7], -0.2. Further, the composite z-score in assay [8] was 0.187; in [9], 0.411; in assay [10] it was 0.388; with Albumin (Bos taurus) it was 0.0825; in [12] it was -0.0647; in assay [13] it was -0.0907. Also, the composite z-score in [14] came to 0.336; in assay [15], 1.52; in [16], 0.123; in the assay on Sam68 (KHDRBS1), 1.33; in assay [17], 0.231; in assay [18], 0.933. The z-score in assay [2] is -2.11. Also, the composite Z-score in assay [11] was -0.136 (inactive).
As for `CCCCC(=O)N(CCN1CCOCC1)[C@@H]1CC(C(=O)NCCO)=C[C@H](Oc2c(I)cc(CO)cc2OC)[C@H]1O`, the composite z-score in assay [1] is 0.33; in assay [3], 0.653; in assay [4], -0.282; in [5], -0.598; in assay [6], -0.19; in assay [7], -0.358. Besides, the composite z-score in assay [8] was -0.31; in assay [9] it was -0.0458; in assay [10] it was 0.354; in the assay with Albumin (Bos taurus), -0.365; in [12] it was -0.163; in [13], -0.185. Besides, the composite z-score in assay [14] was -0.142; in assay [15], -0.463; in assay [16], -0.265; in the assay with Sam68 (KHDRBS1) it was 0.593; in assay [17] it was 0.459; in [18], 0.331. Moreover, in [2], the z-score stood at 0.282. Moreover, the composite Z-score in [11] is -0.18 (inactive).
Turning to `C=C(/C(=C/C[C@@H](OC(C)=O)c1ccc(CO)o1)c1cc(C(=O)OC)ccc1OC)C(C)C`, the composite z-score is 0.443 in assay [1]; 0.192 in assay [3]; 0.189 in [4]; -0.657 in assay [5]; 0.0251 in assay [6]; 0.216 in assay [7]. Besides, the composite z-score in [8] is 0.141; in assay [9] it was -0.144; in [10], -0.0861; with Albumin (Bos taurus), 0.461; in assay [12] it was 0.232; in [13], -0.124. Moreover, the composite z-score in assay [14] amounted to 0.662; in assay [15] it was 1.31; in assay [16], 0.0806; in the assay on Sam68 (KHDRBS1) it was 0.561; in [17], 0.0347; in assay [18], 0.395. In assay [2], the z-score was -0.9. Moreover, the composite Z-score in assay [11] is -0.0662 (inactive).
